HT1080 IDH1KD tx: qHTS for induction of synthetic lethality in tumor cells producing 2HG: qHTS for the HT-1080-IDH1KD cell line | Potency, µM (top dose mostly 46.1 µM), for inactives: at the highest dose activity, negative = toxicity, actives largely listed as cytotoxic | AID 686971, 2013 | 360,000 compounds, 2% hits | HT-1080 IDH1 knockdown viability, ATP luminescence, 48 h;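 further: potency means the concentration at half of the fitted maximal effect; 0% = DMSO wells and -100% = cell-free medium wells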
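After a 2 h attachment period, IDH1KD HT-1080 cells took pin-transferred compound for 48 h at 37 °C; ATP-based luminescence after 10 min room-temperature reagent incubation reported viability.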
KB-3-1 cytotox: qHTS assay for MDR1-selective chemotherapeutics: Primary screen using the parental adenocarcinoma cell KB-3-1. AID 1347075, 2019. 400,000 compounds, 1.4% hits. KB-3-1 viability, CellTiter-Glo ATP luminescence, 72 h. Potency, µM (doses to about 46.1 µM), actives largely listed as cytotoxic; further: potency means the concentration at half of the fitted maximal effect; nearly all actives have a fitted effect of over 60% in size
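KB-3-1 parental drug-naive adenocarcinoma cells in DMEM/10% FBS, incubated 72 h at 37 C with pin-transferred compounds across a concentration series. Viability by CellTiter-Glo luminescence; concentration-response curves fitted after normalization.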
HT1080-NT tox: qHTS for induction of synthetic lethality in tumor cells producing 2HG: qHTS for the HT-1080-NT fibrosarcoma cell line | AID 686970, 2013 | Potency, µM (doses to about 46.1 µM), for the others: at the top dose activity, negative = less viability, actives largely listed as cytotoxic | HT-1080-NT fibrosarcoma viability, CellTiter-Glo ATP luminescence, 48 h | 360,000 compounds, 1.6% hits;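 further: NT is the 2HG producing partner of a matched IDH1 knockdown line; potency means the concentration at half of the fitted maximal effect; 0% = DMSO-treated cells and -100% = media-only wells without cells; nearly all actives have a fitted effect of over 55% in size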
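HT-1080-NT; 750 cells/well; 5% FBS RPMI; 48 h compound, 37 degrees C; CellTiter-Glo luminescence; curve fitting and curve-class assignment.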
IL1B secr inh: qHTS for Inhibitors of Inflammasome Signaling: IL-1-beta AlphaLISA Primary Screen; activity change, % at 57.5 µM; 360,000 compounds, 4.7% hits; AID 743279, 2014; THP-1 LPS/ATP IL-1B secretion, AlphaLISA, 16 h; active compounds read low; in the data active means activity change below about -50%; inconclusive means mostly about -30% to -49%
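THP-1 cells pretreated 1 hr with compounds (up to 57.5 uM final), then stimulated with LPS (250 ng/mL final) plus ATP (1.25 mM final); secreted IL-1B measured by AlphaLISA after 16 hr, decreased signal indicating inhibition.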
KB-V1 cytotox: qHTS assay for MDR1-selective chemotherapeutics: Primary screen using the drug-selected MDR subline cells KB-V1; 400,000 compounds, 3.4% hits; Potency, µM (top dose mostly 46.1 µM), hits mostly cytotoxic; KB-V1 MDR cells viability, CellTiter-Glo, 72 h; further: potency means the concentration at half of the fitted maximal effect; nearly all actives have a fitted effect of over 60% in size
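qHTS viability screen in drug-selected KB-V1 MDR cells: 72 h compound treatment at 37 degrees C, ATP luminescence end point.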
The depositor's hits bear a star. Sampled rows, rich in hits. Any-hit rate of the full collection: about 8.8%. Unless noted, the call rests on the fitted dose curve; in most records, active means well fitted curve in the direction sought with a large enough effect; inconclusive means small, poorly fitted or top-dose-only effect, or another doubt; inactive means no such curve, though single readings can be large; an effect the other way counts as inactive or inconclusive. Unless noted, on the % scale 0 is the no-effect control and ±100 the full control effect.

Results for CCNCCNc1ccc([N+](=O)[O-])c2cccnc12 ?
HT1080 IDH1KD tx: -22%; KB-3-1 cytotox: inactive; HT1080-NT tox: -30%; IL1B secr inh: -61*; KB-V1 cytotox: inactive

Results for COC1/C=C/C=C(\C)Cc2cc(O)c(Cl)c(c2)N(C)C(=O)CC(OC(=O)C(C)C)C2(C)OC2C(C)C2CC1(O)NC(=O)O2 (stereo not drawn) ?
HT1080 IDH1KD tx: inconclusive; KB-3-1 cytotox: inconclusive; HT1080-NT tox: 0.0092µM*; IL1B secr inh: 6; KB-V1 cytotox: 0.73µM*

How did Cc1c(O)ccc(C(=O)CN2CC(C)OC(C)C2)c1O (stereo not drawn) do in these assays?
HT1080 IDH1KD tx: 1%; KB-3-1 cytotox: inactive; HT1080-NT tox: 0%; IL1B secr inh: 10; KB-V1 cytotox: inactive

Results for COc1ccc(C)cc1NC(=O)c1cccn(Cc2ccccc2Cl)c1=O ?
KB-3-1 cytotox: inactive; KB-V1 cytotox: inactive

What do the screens show for `Cc1ccc2cc(C=C(C#N)C#N)c(Cl)nc2c1`?
HT1080 IDH1KD tx: -12%; KB-3-1 cytotox: inconclusive; HT1080-NT tox: -1%; IL1B secr inh: -96*; KB-V1 cytotox: inconclusive

How did Cc1cccc(-n2nc(C)c3c2NC(=O)CSC3c2ccccc2Cl)c1 (stereo not drawn) do in these assays?
KB-3-1 cytotox: inactive; KB-V1 cytotox: inactive

What do the screens show for `CCOC(=O)[C@]12Cc3ccc(C)cc3[C@H]1N(C1CCCCC1)C(=O)c1ccccc12`?
HT1080 IDH1KD tx: 5.8µM*; KB-3-1 cytotox: 1.2µM*; HT1080-NT tox: 8.2µM*; IL1B secr inh: -118*; KB-V1 cytotox: 2.3µM*

What do the screens show for `CCOP(=O)(OCC)C(O)c1ccc(Br)cc1` (stereo not drawn)?
HT1080 IDH1KD tx: 12%; KB-3-1 cytotox: inactive; HT1080-NT tox: 10%; IL1B secr inh: 0; KB-V1 cytotox: inactive

Results for Cc1ccccc1Cn1cccc(C(=O)Nc2nc3ccccc3s2)c1=O ?
KB-3-1 cytotox: inactive; KB-V1 cytotox: inactive

What do the screens show for `CSCCC(c1nnnn1C1CCCCC1)N1CCC(n2c(=O)[nH]c3ccccc32)CC1` (stereo not drawn)?
HT1080 IDH1KD tx: inconclusive; KB-3-1 cytotox: inactive; HT1080-NT tox: inconclusive; IL1B secr inh: -23; KB-V1 cytotox: inactive

What do the screens show for `CCCNC(=O)Cn1cnc2sc(C(=O)N3CCC4(CC3)OCCO4)c(C)c2c1=O`?
HT1080 IDH1KD tx: 4%; KB-3-1 cytotox: inactive; HT1080-NT tox: 6%; IL1B secr inh: 4; KB-V1 cytotox: inactive

Results for Fc1ccccc1CN1Cc2ccccc2-n2nncc2C1 ?
HT1080 IDH1KD tx: -1%; KB-3-1 cytotox: inactive; HT1080-NT tox: 5%; IL1B secr inh: 33; KB-V1 cytotox: inactive

How did CC(C)(O)C(=O)Nc1ccc([N+](=O)[O-])c(C(F)(F)F)c1 do in these assays?
HT1080 IDH1KD tx: -6%; KB-3-1 cytotox: inactive; HT1080-NT tox: 13%; IL1B secr inh: 23; KB-V1 cytotox: inconclusive

Results for O=P(O)(O)Cc1ccccc1OP(=O)(c1ccccc1)c1ccccc1 ?
HT1080 IDH1KD tx: 1%; KB-3-1 cytotox: inactive; HT1080-NT tox: 1%; IL1B secr inh: 4; KB-V1 cytotox: 23µM*

How did Cc1ccc(C[n+]2c(-c3ccc(C)cc3)cc(-c3ccc(C)cc3)cc2-c2ccc(C)cc2)cc1 do in these assays?
HT1080 IDH1KD tx: 2.6µM*; KB-3-1 cytotox: 5.8µM*; HT1080-NT tox: 3.3µM*; IL1B secr inh: -111*; KB-V1 cytotox: inconclusive

Results for CCOP(=O)(OCC)c1nc(-c2ccc(F)cc2)oc1NCc1ccccc1 ?
HT1080 IDH1KD tx: -8%; KB-3-1 cytotox: inactive; HT1080-NT tox: inconclusive; IL1B secr inh: -54*; KB-V1 cytotox: inactive

How did CCN(CC)C(=O)c1ccc(NC(=O)c2cccc(C(F)(F)F)c2)cc1 do in these assays?
HT1080 IDH1KD tx: 11%; KB-3-1 cytotox: inactive; HT1080-NT tox: 2%; IL1B secr inh: inconclusive; KB-V1 cytotox: inactive

What do the screens show for `O=C(Nc1ccc(Cl)c(C(F)(F)F)c1)NC1CC2CCCC(C1)N2Cc1ccccc1` (stereo not drawn)?
HT1080 IDH1KD tx: inconclusive; KB-3-1 cytotox: inconclusive; HT1080-NT tox: 18µM*; IL1B secr inh: -106*; KB-V1 cytotox: inconclusive

Results for COC(=O)CC1(CC(=O)OC)C(=O)NC(=O)NC1=O ?
HT1080 IDH1KD tx: 2%; KB-3-1 cytotox: inactive; HT1080-NT tox: -2%; IL1B secr inh: 6; KB-V1 cytotox: inactive

What do the screens show for `Cc1ccc(-n2nc(C)cc2NC(=O)COc2cc(C)cc3oc(=O)c4c(c23)CCC4)cc1`?
HT1080 IDH1KD tx: -20%; KB-3-1 cytotox: inactive; HT1080-NT tox: -6%; IL1B secr inh: -2; KB-V1 cytotox: 2.1µM*

What do the screens show for `COC[C@H]1OC(=O)c2coc3c2[C@@]1(C)C1=C(C3=O)[C@@H]2CCC(=O)[C@@]2(C)C[C@H]1OC(C)=O`?
HT1080 IDH1KD tx: 23µM*; KB-3-1 cytotox: 21µM*; HT1080-NT tox: inconclusive; IL1B secr inh: -101*; KB-V1 cytotox: inconclusive

How did Cc1cc(NC(=O)COC(=O)c2c(C)nn(Cc3ccccc3)c2C)no1 do in these assays?
HT1080 IDH1KD tx: -2%; KB-3-1 cytotox: inconclusive; HT1080-NT tox: -2%; IL1B secr inh: -1; KB-V1 cytotox: inconclusive

What do the screens show for `Cc1cccc2nc(-c3ccccc3)c(-c3ccc(CN4CCC(n5c(=O)[nH]c6ccccc65)CC4)cc3)nc12`?
HT1080 IDH1KD tx: inconclusive; KB-3-1 cytotox: inconclusive; HT1080-NT tox: inconclusive; IL1B secr inh: -51*; KB-V1 cytotox: inconclusive

Results for O=S(=O)(c1ccc(Cl)cc1)N1Cc2ccccc2-n2nncc2C1 ?
HT1080 IDH1KD tx: -6%; KB-3-1 cytotox: inactive; HT1080-NT tox: -11%; IL1B secr inh: 46; KB-V1 cytotox: inactive

How did O=C1NC(=O)C2(Cc3ccccc3N3CCCC32)C(=O)N1c1ccccc1 (stereo not drawn) do in these assays?
HT1080 IDH1KD tx: -4%; KB-3-1 cytotox: inactive; HT1080-NT tox: -5%; IL1B secr inh: 61; KB-V1 cytotox: inactive

What do the screens show for `Cc1sc2c(c1C)C(c1ccc(C(C)(C)C)cc1)=NCC(=O)N2CC(=O)Nc1nccs1`?
HT1080 IDH1KD tx: inconclusive; KB-3-1 cytotox: inconclusive; HT1080-NT tox: inconclusive; IL1B secr inh: -3; KB-V1 cytotox: 21µM*

Screening data (PubChem BioAssay)
